Laboratory results as given in the supplement of paper PMC6555819.

What follows are sequences tested on FXR:RXRa (NR concentration 270 nM, RXRa partner concentration 90 nM) (assay: PBM binding z-score (relative to random genomic background probes); higher = stronger binding; sequences stand for … in GC…GCGATTGACAGCGTAGAATGAAGG).
Outline: (§1)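 The probes on custom Agilent 4×180K protein-binding microarrays were double-stranded, with 34-nt variable regions bearing direct-repeat seeds, single-nucleotide variants, half-site ablations and random human genomic background sequences. Incubation lasted 1 h with ligand-free nuclear receptor dimers in PBS pH 7.4, 2% milk, 0.02% Triton X-100, 1 mM DTT, 0.2 mg/mL BSA and 0.4 mg/ml salmon testes DNA. Antibodies against each partner (one per run) detected bound dimers, and fluorescence scans were regression-normalized. Binding z-scores take the random background probes as reference.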
In the case of TCATAAAGGTAAACAGGTGAAAGTCCGTAAGTTA, the PBM binding z-score is reported as 1.21.
ATATGTAGGTTACATCCGGTTCATTCAGGCTATG was tested, and the PBM binding z-score was 1.
Sequence TCTATTAGTTGACGGGCAACCGACGAGTCCGTTT has a PBM binding z-score of 0.51.
For CAGCCAAGGTCAGGGCCAGTATAGGAGGAACGTT, the PBM binding z-score was 5.13.
CGTCCAAGGTCAGAGAGGTCAGTCAATGCCGAGT gave a PBM binding z-score of 6.08.
Sequence CGTCCAAGGTCAAAAGTCAGTGAAGAGATGACGG has a PBM binding z-score of 6.47.
TAGCATAGGTCATTGGGCCAGTATAGTACGCATC was tested, and the PBM binding z-score was 6.02.
Work on ATCGAAAGGTCGAAGGTGTGTATACCCACCCGAA yielded a PBM binding z-score of 3.46.
In the case of GTACCAAGGTGAATAGGTTGTTGATGAGTAGGCG, the PBM binding z-score is reported as 0.414.
TAGCCTAGGTCATTGCGCCAGTATAGTACGCATC was tested, and the PBM binding z-score was 4.86.
AGTCAAAGTTCACTAGTTAACGTAAGATTCAGCT showed a PBM binding z-score of 5.06.
CCTAGTTGGTCAGGAGGGCACACACCGGATATGA showed a PBM binding z-score of 0.184.
TCTTGTAGATCAGCAGGTTCAGAAAGCTGGCCAA was tested, and the PBM binding z-score was -0.19.
TCTATTAGTTGAAGGGAAACCGACGAGTCCGTTT was tested, and the PBM binding z-score was 0.681.
In the case of ACTACCAGGCCAAGTTTGGGTCACTCAAACAAAG, the PBM binding z-score is reported as 0.642.
Sequence GCTAGCAGGCCATTTGGGTCACTCGATGACGGGC has a PBM binding z-score of -0.0398.
Sequence TCTAGTTGGTCAAAGGTCACACGCTCGAAATGCG has a PBM binding z-score of 6.24.
AGAATGTGGTTATACGTAGATCAGGGAAGAAAGT gave a PBM binding z-score of 0.107.
Sequence CCTTACTGGTCACTGACAGGTTATAGCATTTGGA has a PBM binding z-score of 0.509.
TTACCAAGGTGAGCTGAGGTCCTTGATCCAACTC was tested, and the PBM binding z-score was 0.6.
TCATATAGGTATAGGTGAAAGTCGAACGATATGA was tested, and the PBM binding z-score was 0.449.
Work on ACTAGCAGGCCAAGATTGGGTCACTCAAACAAAG yielded a PBM binding z-score of -0.0447.
ATCTCTAGGTCACAAGTTCAGTGAAAGAGAGGAC was tested, and the PBM binding z-score was 3.91.
In the case of GGAACGAGGGCAAGTGGATAGCAGAGTTTGATGG, the PBM binding z-score is reported as 0.68.
In the case of TGTCAAAGTTCATAGGTAACGTAAGTATCCACAC, the PBM binding z-score is reported as 6.65.
GCTATTAGTTGAAACGGCAACCGAATGATTCTCG gave a PBM binding z-score of -0.263.
Work on CAAACTAGGACAAAGGTCAAAGTCGAGCCAACCA yielded a PBM binding z-score of 6.31.
With CCTTACGGGTCCAGGTTATAGCACGGGTGGTACG the PBM binding z-score was -0.118.
CGAACTAGGTCATTGACTGGACAGTGAATAGTAA showed a PBM binding z-score of 4.77.
With TAGCCTAGATCATGCGGGCCAGTATAGTGTCGGC the PBM binding z-score was -2.92.
TCTGCTAGGTCAGCGATGGTCAGCTAATCTGCTA gave a PBM binding z-score of 1.17.
For ACAGACAGGTGATGTAGGTAACTCAGGCTATCAT, the PBM binding z-score was -0.0766.
TCTTTTAGATCAAAGGTTAAGAAAGCCGAAGCCT gave a PBM binding z-score of 1.68.
Sequence TCTTGTAGATCAATAGAGGTTAAGAAGGTGCGCT has a PBM binding z-score of 0.831.
TCTGCTAGGTCAGTTGGTCACCTAACGAGCTGCC gave a PBM binding z-score of 1.06.
GTATCAAGGTGAATAGGTCGTTGATGAGTAGGCG gave a PBM binding z-score of 0.903.
Work on ATCTCTAGGTAACACGTTCAGTGAAAGAGAGGAC yielded a PBM binding z-score of 0.359.
TTACCAAGGTGAAAGGTCGTTCATGCACGCCTTG gave a PBM binding z-score of 3.83.
Sequence ACACGGAGGACAAAGGTCAGAGCTACGCCAGTGA has a PBM binding z-score of 4.18.
Sequence TCATATAGGTAAACAGGTGACAGTCCGTAAGTTA has a PBM binding z-score of 0.832.

These sequences were tested on LXRa:RXRa (NR concentration 270 nM, RXRa partner concentration 90 nM) in the same assay as above.
Outline: as §1
TCATAAAGGTAAACAGGTGAAAGTCCGTAAGTTA gave a PBM binding z-score of 1.53.
ATATGTAGGTTACATCCGGTTCATTCAGGCTATG gave a PBM binding z-score of 4.13.
For TCTATTAGTTGACGGGCAACCGACGAGTCCGTTT, the PBM binding z-score was 0.776.
CAGCCAAGGTCAGGGCCAGTATAGGAGGAACGTT was tested, and the PBM binding z-score was 3.08.
Sequence CGTCCAAGGTCAGAGAGGTCAGTCAATGCCGAGT has a PBM binding z-score of 5.49.
CGTCCAAGGTCAAAAGTCAGTGAAGAGATGACGG gave a PBM binding z-score of 5.19.
Sequence TAGCATAGGTCATTGGGCCAGTATAGTACGCATC has a PBM binding z-score of 5.02.
ATCGAAAGGTCGAAGGTGTGTATACCCACCCGAA was tested, and the PBM binding z-score was 3.02.
Sequence GTACCAAGGTGAATAGGTTGTTGATGAGTAGGCG has a PBM binding z-score of 0.445.
For TAGCCTAGGTCATTGCGCCAGTATAGTACGCATC, the PBM binding z-score was 3.69.
With AGTCAAAGTTCACTAGTTAACGTAAGATTCAGCT the PBM binding z-score was 5.13.
Sequence CCTAGTTGGTCAGGAGGGCACACACCGGATATGA has a PBM binding z-score of 0.335.
Work on TCTTGTAGATCAGCAGGTTCAGAAAGCTGGCCAA yielded a PBM binding z-score of 0.323.
Work on TCTATTAGTTGAAGGGAAACCGACGAGTCCGTTT yielded a PBM binding z-score of 0.912.
In the case of ACTACCAGGCCAAGTTTGGGTCACTCAAACAAAG, the PBM binding z-score is reported as 0.276.
For GCTAGCAGGCCATTTGGGTCACTCGATGACGGGC, the PBM binding z-score was -0.0743.
For TCTAGTTGGTCAAAGGTCACACGCTCGAAATGCG, the PBM binding z-score was 5.77.
AGAATGTGGTTATACGTAGATCAGGGAAGAAAGT showed a PBM binding z-score of 0.271.
With CCTTACTGGTCACTGACAGGTTATAGCATTTGGA the PBM binding z-score was 0.779.
For TTACCAAGGTGAGCTGAGGTCCTTGATCCAACTC, the PBM binding z-score was -0.364.
In the case of TCATATAGGTATAGGTGAAAGTCGAACGATATGA, the PBM binding z-score is reported as 0.366.
ACTAGCAGGCCAAGATTGGGTCACTCAAACAAAG was tested, and the PBM binding z-score was -0.288.
ATCTCTAGGTCACAAGTTCAGTGAAAGAGAGGAC was tested, and the PBM binding z-score was 4.68.
With GGAACGAGGGCAAGTGGATAGCAGAGTTTGATGG the PBM binding z-score was 0.618.
For TGTCAAAGTTCATAGGTAACGTAAGTATCCACAC, the PBM binding z-score was 5.95.
Work on GCTATTAGTTGAAACGGCAACCGAATGATTCTCG yielded a PBM binding z-score of -0.34.
Sequence CAAACTAGGACAAAGGTCAAAGTCGAGCCAACCA has a PBM binding z-score of 6.08.
With CCTTACGGGTCCAGGTTATAGCACGGGTGGTACG the PBM binding z-score was -0.304.
In the case of CGAACTAGGTCATTGACTGGACAGTGAATAGTAA, the PBM binding z-score is reported as 2.75.
TAGCCTAGATCATGCGGGCCAGTATAGTGTCGGC showed a PBM binding z-score of -1.33.
With TCTGCTAGGTCAGCGATGGTCAGCTAATCTGCTA the PBM binding z-score was 0.657.
ACAGACAGGTGATGTAGGTAACTCAGGCTATCAT was tested, and the PBM binding z-score was -0.183.
In the case of TCTTTTAGATCAAAGGTTAAGAAAGCCGAAGCCT, the PBM binding z-score is reported as 2.05.
Work on TCTTGTAGATCAATAGAGGTTAAGAAGGTGCGCT yielded a PBM binding z-score of 2.82.
For TCTGCTAGGTCAGTTGGTCACCTAACGAGCTGCC, the PBM binding z-score was 0.728.
For GTATCAAGGTGAATAGGTCGTTGATGAGTAGGCG, the PBM binding z-score was 1.1.
With ATCTCTAGGTAACACGTTCAGTGAAAGAGAGGAC the PBM binding z-score was 0.232.
For TTACCAAGGTGAAAGGTCGTTCATGCACGCCTTG, the PBM binding z-score was 3.72.
Sequence ACACGGAGGACAAAGGTCAGAGCTACGCCAGTGA has a PBM binding z-score of 4.33.
In the case of TCATATAGGTAAACAGGTGACAGTCCGTAAGTTA, the PBM binding z-score is reported as 0.858.
